According to the supplement of paper PMC11732987, “Enantioselective OTUD7B fragment discovery through chemoproteomics screening and high-throughput optimisation” (Communications Chemistry, 2025):

These molecules were tested against COPS5 (UniProt Q92905) (assay: log2 ratio of Biotin-Ahx-Ub-VS probe labelling (fragment/DMSO); higher = less target engagement (more negative = stronger competition), active = hit call of the paper (q ≤ 0.05, log2 ratio ≤ -1)). Details: compound concentration: 200 uM; treatment time: 3 h.
Experimental: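 Competitive ABPP in HEK293T cell lysate. Lysates were treated with each chloroacetamide fragment at 200 µM for 3 h, then with Biotin-Ahx-Ub-VS (0.5 µM, 1 h), NeutrAvidin-enriched and analysed by diaPASEF LC-MS/MS. Protein LFQ was median-normalised; average log2 ratio is fragment/DMSO from an unpaired t-test (n=3 treated, n=44 DMSO). Hits: q ≤ 0.05, log2 ratio ≤ -1, unique peptides ≥ 2.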

COPS5, sequence (Q92905 whole entry, looked up, the tested form may be a part): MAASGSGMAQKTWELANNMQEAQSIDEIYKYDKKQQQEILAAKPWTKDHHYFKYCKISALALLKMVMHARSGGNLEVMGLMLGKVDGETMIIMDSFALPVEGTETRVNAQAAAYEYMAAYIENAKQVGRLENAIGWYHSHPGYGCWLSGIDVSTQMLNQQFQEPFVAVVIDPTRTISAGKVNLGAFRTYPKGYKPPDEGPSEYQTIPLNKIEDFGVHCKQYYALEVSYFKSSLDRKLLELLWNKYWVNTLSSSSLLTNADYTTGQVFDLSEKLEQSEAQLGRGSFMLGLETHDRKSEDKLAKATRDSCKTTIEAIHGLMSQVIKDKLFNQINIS

Structure (SMILES) | log2 ratio of Biotin-Ahx-Ub-VS probe labelling
Cc1cccc(C(CNC(=O)CCl)N2CCOCC2)c1.Cl (configuration not stated) | 0.0369 (inactive)
O=C(CCl)NC1CCS(=O)(=O)c2ccccc21 (configuration not stated) | 0.159 (inactive)
O=C(CCl)NC(Cn1ccccc1=O)c1ccccc1 (configuration not stated) | 0.168 (inactive)
Cc1cc(C(=O)NC2CCN(C(=O)CCl)CC2)no1 | 0.0469 (inactive)
CS(=O)(=O)c1ccc(NC(=O)CCl)cc1 | 0.0438 (inactive)
Cc1ccc(N2CCC(NC(=O)CCl)C2=O)cc1 (configuration not stated) | -0.0995 (inactive)
Cc1ncc2c(n1)CCN(C(=O)CCl)C2 | 0.163 (inactive)
